Compounds with a hit are over-represented: about 0.42% of the library has one in this group of screens.
Pin1 inh: human Pin1 inhibition | hit rate 0.009% among 390,000 | Potency, µM (highest dose often 115 µM), for the others: at the top dose activity, negative = inhibition, most hits filed as inhibitors | Pin1 FP peptide displacement, HiFluor488, 10 min; active = well fitted inhibition curve with a large enough effect in the polarisation, with a control signal flat, not every such curve was filed as active; inconclusive = small, poorly fitted or top-dose-only effect, or effect the other way, or a change in a side signal; inactive = no such curve, though single readings can be large or run the other way; the % refers to the polarisation; also: % is scaled to controls: 0 for no effect and ±100 for the full control effect
Target sequence (Q13526 whole entry, looked up): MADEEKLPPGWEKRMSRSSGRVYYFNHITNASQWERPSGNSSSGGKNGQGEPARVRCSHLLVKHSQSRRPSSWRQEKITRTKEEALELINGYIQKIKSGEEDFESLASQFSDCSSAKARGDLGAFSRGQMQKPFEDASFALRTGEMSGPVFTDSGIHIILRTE
Tb PFK inh-1: T. brucei PFK enzyme inhibition. O15648. T. brucei PFK, ADP-Glo luminescence. Potency, µM (titrated, usually from 57.5 µM), for the others: at the top dose activity, negative = inhibition, actives largely listed as inhibitors. hit rate 0.17% among 330,000. AID 485367;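 also: 0% = uninhibited 1x PFK enzyme wells and -100% = no-enzyme wells; nearly all actives have a fitted effect of over 60% in size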
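ADP-Glo luminescence quantified ADP after 45 min at room temperature, with 1.25 nM T. brucei PFK, 0.1 mM ATP and 0.5 mM fructose-6-phosphate in pH 8.0 TEA buffer. qHTS titrations up to 57 µM; curves classified by quality.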
Tb PGK inh: blocks T. brucei phosphoglycerate kinase; PGK/GAPDH coupled, Kinase-Glo luminescence, 60 min; hit rate 0.043% among 380,000; P07378; Potency, µM (series often up to 57.5 µM), for inactives: at the top dose activity change, negative = inhibition, usual class: inhibitors; also: % is scaled to controls: 0 for no effect and ±100 for the full control effect; nearly all actives have a fitted effect of over 60% in size
Target sequence (P07378 whole entry, looked up): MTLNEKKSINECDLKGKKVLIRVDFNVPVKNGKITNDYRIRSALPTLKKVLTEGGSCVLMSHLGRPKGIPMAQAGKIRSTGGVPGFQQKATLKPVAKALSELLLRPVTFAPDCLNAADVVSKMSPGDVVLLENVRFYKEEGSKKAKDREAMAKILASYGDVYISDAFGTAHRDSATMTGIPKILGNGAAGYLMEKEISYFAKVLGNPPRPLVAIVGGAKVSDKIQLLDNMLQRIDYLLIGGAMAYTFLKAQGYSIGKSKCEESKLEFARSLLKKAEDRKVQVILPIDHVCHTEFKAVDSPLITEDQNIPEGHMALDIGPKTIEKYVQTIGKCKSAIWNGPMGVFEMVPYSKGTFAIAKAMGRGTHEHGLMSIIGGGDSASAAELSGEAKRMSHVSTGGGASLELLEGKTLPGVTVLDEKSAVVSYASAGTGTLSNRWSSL
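Recombinant glycosomal PGK reaction used 1,3-bisphosphoglycerate generated in-well by GAPDH (100nM final) in 100mM TEA pH 7.6, 5mM MgCl2, 0.01% Tween-20. After 60 minutes at room temperature, ATP was read by Kinase-Glo Plus luminescence end-point.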
Chronic BCR inh: blocks chronic active B-cell receptor signaling; ABC-DLBCL IkBa-CBG/CBR reporter, luminescence ratio, 4 h; Potency, µM (doses to about 46.1 µM), without a hit: top-dose activity change, negative = inhibition, usual class: inhibitors; hit rate 0.05% among 340,000; active = well fitted inhibition curve with a large enough effect in the signal ratio, with a control signal flat, not every such curve was filed as active; inconclusive = small, poorly fitted or top-dose-only effect, or effect the other way, or a change in a side signal; the % refers to the signal ratio;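 also: plate controls were basal doxycycline-induced cells for no effect and cells given 10 µM MG132 for full effect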
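Compounds up to 46 uM were incubated four hours with TMD8 cells whose green CBG68 luciferase is fused to IkappaBalpha; red CBR luminescence normalised the signal, and concentration-effect curves were fitted to fusion, red and ratio data.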
B2AR arrestin: agonists driving beta-arrestin recruitment to human beta2-adrenergic receptor; beta-arrestin recruitment to beta2AR, cell-based reporter; Potency, µM (highest dose often 46.1 µM), inactives show at the top dose activation, actives largely listed as activators; hit rate 0.02% among 330,000;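 also: 0% = DMSO controls and full agonism = EC100 isoproterenol or metaproterenol; nearly all actives have a fitted effect of over 65% in size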
GLS inh: blocks human kidney-isoform glutaminase activity | GLS enzymatic activity, qHTS titration | Potency, µM (highest dose often 45.5 µM), inactives show top-dose activity change, negative = inhibition, usual class: inhibitors | hit rate 0.21% among 410,000; also: % is scaled to controls: 0 for no effect and ±100 for the full control effect
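Read-out is an Amplex red fluorescence increase coupled through glutamate oxidase and HRP, measured before and after 30 min room-temperature incubation. hKGA is in 45 mM KH2PO4 (pH 8.2) with 0.02% Tween-20; glutamine added as 1mM solution.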
TbPFK ATP: orthogonal confirmation of T. brucei phosphofructokinase inhibitors; Tb PFK enzyme, ATP depletion, Kinase-Glo Plus luminescence; Potency, µM (highest dose often 57.5 µM), inactives show at the highest dose inhibition; AID 504636; shares compounds with Tb PFK inh-1; hit rate 47% among 1,100; calls by dose curve; also: nearly all actives have a fitted effect of over 60% in size
Tb PFK inh-2: validation of T. brucei phosphofructokinase inhibitors. shares compounds with Tb PFK inh-1. purified T. brucei PFK, ADP-Glo luminescence, 45 min. Potency, µM (titrated, usually from 57.5 µM), inactives show at the top dose activity change, negative = inhibition, actives largely listed as inhibitors. hit rate 41% among 1,100;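 also: plate controls were full PFK enzyme control for no effect and no enzyme control for full effect; nearly all actives have a fitted effect of over 60% in size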
An asterisk follows results filed as active; i = inactive; ? = inconclusive; nt = not tested or not shown; [ ] = remark or other dose. Unless noted, calls follow the shape of the dose curve; as a rule, active = well fitted curve in the direction sought with a large enough effect; inconclusive = small, poorly fitted or top-dose-only effect, or another doubt; inactive = no such curve, though single readings can be large; an effect the other way counts as inactive or inconclusive. Potency is read from the fitted curve at half-maximal effect.

SMILES	Pin1 inh	Tb PFK inh-1	Tb PGK inh	Chronic BCR inh	B2AR arrestin	GLS inh	TbPFK ATP	Tb PFK inh-2
Cc1ccc(Cn2nc(C(=O)Nc3ccc(Br)cc3)cc2C)cc1	?	10%	6%	?	-1%	6%	nt	nt
O=C(NCCCN1CCCCCC1)c1ccc(CS(=O)(=O)Cc2ccccc2F)o1	5%	?	6%	-10%	-1%	10%	-31%	?
CC1Cc2cc(/C(O)=C3/C(=O)C(=O)N(CCCn4ccnc4)C3c3cccc([N+](=O)[O-])c3)ccc2O1 (configuration not stated)	-6%	11µM*	3%	-5%	0%	6%	6.7µM*	21µM*
O=C(Nc1ccccc1Cl)Oc1ccc(-c2ccccc2)cc1	?	5%	-8%	?	1%	-19%	nt	nt
CCSS(=O)(=O)c1cccc2cccnc12	-1%	21µM*	6%	?	3%	10µM*	8.5µM*	19µM*
Nc1c(Cl)c(Cl)c(Cl)c(Cl)c1Cl	nt	nt	nt	nt	nt	0%[99.4 µM]	nt	nt
Cc1c(Br)c([N+](=O)[O-])nn1CC(=O)Nc1ccc2nc3n(c(=O)c2c1)CCCC3	-6%	?	-8%	?	-1%	-8%	24µM*	?
O=C(COc1ccc(/C=C\[N+](=O)[O-])cc1)N1CCOCC1	?	?	3%	?	0%	-20%	-22%	?
Cc1ccc(CCNC(=O)Cn2nc(C)c3c(C)n(-c4ccc(C)cc4)nc3c2=O)cc1	34%	nt	11%	nt	nt	0%	nt	nt
Cc1ccc(NS(=O)(=O)c2cc(NC(=O)c3ccc4c(c3)NC(=O)CS4)ccc2C)c(C)c1	11%	21µM*	i	?	0%	-28%	15µM*	24µM*
OCCNC(=S)Nc1ccc(Cl)c(Cl)c1	3%	?	-9%	4%	-1%	16%	?	?
O=C(Cc1ccc(Cl)c(Cl)c1)N/N=C/c1cccnc1	3%	12µM*	-3%	-23%	-1%	-6%	5.4µM*	12µM*
O=C(NCCCN1CC1)Nc1cccc2ccccc12	-3%	nt	i	nt	nt	11%	nt	nt
Cc1cc(NC(=O)COC(=O)CSCc2ccc(Cl)c(Cl)c2)no1	1%	?	-5%	?	0%	17%	?	?
O=C(Nc1ccc(Cl)c([N+](=O)[O-])c1)ONC1=NCCCCC1	-2%	?	-1%	?	0%	?	?	?
C=C(C)C(=O)Nc1cccc(C2=NOC3(C2)C[C@H](C(N)=O)N(C(=O)COc2ccc(Cl)cc2)C3)c1 (some centres not stated)	?	?	?	1%	0%	10µM*	0.54µM*	0.67µM*
O=C(CSC1=NS(=O)(=O)c2cc(Cl)ccc2N1)Nc1cccc(F)c1	-16%	?	-1%	?	0%	1%	24µM*	?
CCOP(=O)(c1ccc(N(C)C)cc1)C(O)c1ccc(C)cc1 (configuration not stated)	1%	0%	-5%	?	0%	1%	nt	nt
O=c1cc2c(=O)oc3cc(O)c(O)oc3c2c(O)c1O	nt	7.6µM*	?	-1%	0%	?	1.2µM*	1.3µM*
CC(=O)N1CCc2cc(S(=O)(=O)N3CCN(c4ccc(C)cc4)C(C)C3)ccc21 (configuration not stated)	44%	nt	-7%	nt	nt	1%	nt	nt
O=C(Cc1ccc(Br)cc1)Nc1cccc(S(=O)(=O)N2CCOCC2)c1	3%	?	-8%	?	0%	-4%	?	?
Oc1cccc2cccnc12	1%	1%	nt	?	0%	?	nt	nt
CCOC(=O)c1[nH]c(C)c(/C(O)=C2\C(=O)C(=O)N(CCCn3ccnc3)C2c2ccncc2)c1C (configuration not stated)	-7%	24µM*	-5%	2%	-2%	-1%	12µM*	27µM*
c1ccc2c(c1)Sc1ccccc1N2C[C@H]1CN2CCC1CC2	nt	nt	nt	nt	nt	-5%	nt	nt
C=CC[N+]1(C)CCC23c4c5ccc(O)c4O[C@H]2C(=O)CC[C@@]3(O)C1C5 (some centres not stated)	nt	nt	nt	nt	nt	71%	nt	nt
SMILES	Pin1 inh	Tb PFK inh-1	Tb PGK inh	Chronic BCR inh	B2AR arrestin	GLS inh	TbPFK ATP	Tb PFK inh-2
O=C1C=C2C=CC3C[C@@]2(O1)C1CCCCN31 (some centres not stated)	nt	nt	nt	nt	nt	53%	nt	nt
COc1ccc(CN2C(=O)c3cccnc3C2O)cc1 (configuration not stated)	6%	27µM*	?	-12%	0%	?	?	?
C/C(CC(=O)N1CCN(C=O)CC1)=N\NC(=O)c1cccc([N+](=O)[O-])c1	0%	1%	-4%	1%	0%	?	nt	nt
O=C1C=C(NCc2ccc(Cl)c(Cl)c2)C2(CCCCC2)O1	-3%	17µM*	-5%	-1%	0%	8%	6µM*	24µM*
COc1ccc(S(=O)(=O)N2CCOCC2)cc1NC(=O)COC(=O)Cc1ccccc1	-4%	-1%	7%	-1%	0%	1%	nt	nt
Fc1ccc(NC(=S)Nc2ccccc2OC(F)F)cc1Cl	-8%	?	-4%	24%	0%	13%	18%	-27%
C[C@@H]1CN([C@H](C)CO)C(=O)CCCn2nncc2CO[C@@H]1CN(C)C(=O)Nc1ccc(N2CCCCC2)cc1	nt	nt	0%	nt	nt	5%	nt	nt
Cc1cc(OC(=O)c2ccco2)c2c3c(c(=O)oc2c1)CCCC3	16%	1%	-4%	?	0%	10%	nt	nt
COc1cc(OC)c(OC)cc1/C=C1\CCC/C(=C\c2cc(OC)c(OC)cc2OC)C1=O	?	0%	-9%	?	-1%	0%	nt	nt
Cc1c(Br)c([N+](=O)[O-])nn1CC(=O)Nc1ccccn1	1%	19µM*	6%	-8%	0%	2%	19µM*	?

Screening data from PubChem.
